Bioassay records deposited in PubChem by University of Kansas High Throughput Screening Laboratory.
Pf apPOL inh: Pf-apPOL DNA polymerase inhibition. Recombinant Pf-apPOL, molecular beacon fluorescence, 1.5 h. inhibition, % at 10 µM. 210,000 tested, 0.25% active
mHTT-CaM PPI inh: disrupts binding of mutant huntingtin to calmodulin | 190,000 tested, 3.6% active | AlphaScreen His-mHTT/GST-CaM binding, luminescence | inhibition, % at 15 µM | P42858;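 note: 0% = both proteins with DMSO and 100% = one protein alone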
* hit, by the source's call; i = inactive; · = no result given. Hits are enriched below; roughly 3.5% of the tested compounds scored in any of these assays. Cut-off read from the data, not from the text of the source: active = inhibition above about 50%; inactive = the rest.

SMILES	Pf apPOL inh	mHTT-CaM PPI inh
N#Cc1c(C(F)(F)F)cc(-c2cccs2)nc1SCC(=O)Nc1ccccc1	12	-13
Cn1cnnc1Sc1nc2c(c(=O)n(C)c(=O)n2C)n1Cc1cccc(F)c1	0	-1
O=C(O)CCC(=O)Nc1ccc(C(=O)Nc2ccccc2C(=O)O)cc1	-4	17
COc1cc(C(=O)C=Cc2ccc3c(c2)OCO3)cc(OC)c1OC	-4	-4
Cc1ccc2nc(-c3cc(N=Cc4ccc([N+](=O)[O-])cc4)ccc3O)oc2c1	7	15
Cn1c(SCC(=O)O)nnc1-c1ccc(NC(=O)c2ccccc2Cl)cc1	85*	1
O=C(Nc1ccccc1)C(Cc1c[nH]c2ccccc12)NC(=O)C(c1ccccc1)c1ccccc1 (stereo not drawn)	1	89*
Oc1ccc(C(c2c[nH]c3ccccc23)c2c[nH]c3ccccc23)cc1O	-4	-4
O=C1S/C(=C\c2ccccc2F)C(=O)N1CNc1ccccc1Cl	-4	17
N#CCc1ccc(NC2=NS(=O)(=O)c3ccccc32)cc1	-3	2
CC1(C)CC(=O)C2=C(C1)N=C1c3ccccc3C(=O)C1C2c1ccccc1Cl (stereo not drawn)	11	13
Cc1csc(N)c1C#N	-12	·
O=C(Oc1ccc2c(c1)OC(=Cc1ccco1)C2=O)c1cccs1	36	58*
O=C(NC1CCN(Cc2ccccc2)CC1)c1cccn1CCc1ccccn1	4	·
CCOc1ccc(-n2nc(C(=O)N(CC)CC)c3ccccc3c2=O)cc1	-6	-6
COCCn1c(C2CCN(C(=O)c3ccc(Cl)cc3)C2)nc2cccnc21 (stereo not drawn)	-6	3
O=C(CCc1ccccc1)N1N=C(c2ccc(Cl)cc2)CC1(O)C(F)(F)F (stereo not drawn)	-13	-8
Cc1ccccc1CC(=O)N1CCc2cn(C)c3cccc(c23)C1	-2	42
CCOC(=O)CC[C@@H]1CC[C@]2(CCCN(Cc3cccs3)C2)O1	-6	94*
O=C(Nc1ccc(Cl)c(-c2nc3ccccc3s2)c1)c1cccnc1	-2	16
COc1cc(Cl)c(S(=O)(=O)n2nnc3ccccc32)cc1Cl	-12	-4
O=C1NC(=O)N(Cc2ccco2)C(=O)/C1=C/c1cn(Cc2ccc(F)cc2)c2ccccc12	1	17
O=C(c1nccc2ccccc12)N1CCC2(CC1)NC(=O)N(Cc1cccc(Cl)c1)C2=O	-8	24
COc1ccc(C(=O)N2CCC3(CC2)NC(=O)N(Cc2cccc(Cl)c2)C3=O)cc1F	-8	25
Cn1c(=O)n(C)c2cc(N=Cc3ccc(Br)c([N+](=O)[O-])c3)ccc21	-5	29
SMILES	Pf apPOL inh	mHTT-CaM PPI inh
OC[C@@H]1[C@@H](c2ccc(F)cc2)C(c2ccc(F)cc2)=NN1c1ccccc1	-6	89*
Cc1ccc(C)n1Cc1ccc(C(=O)O)cc1	-15	53*
Cc1cc(C)cc(C(=O)N2CCCC(c3nc(CCNC(=O)C4CCC4)cs3)C2)c1 (stereo not drawn)	-2	9
Cc1ccc(NC(=O)N2CCc3c(c(COCc4ccccc4C)nn3C)C2)cc1	-1	28
CC(C)Sc1cccc(C(=O)Nc2nnc(-c3ccnn3C(C)C)o2)c1	-214	68*
CSc1ccc(N2CC(c3nnc(NC(=O)c4ccc(Cl)cc4)o3)CC2=O)cc1 (stereo not drawn)	-2	9
COc1cccc(-c2nc(C3CCN(S(=O)(=O)c4ccc(C)c(F)c4)CC3)no2)c1	-1	-9
O=Cc1ccc(-c2ccc([N+](=O)[O-])cc2)o1	-6	5
CCCn1ccc2oc(C)c(C(=O)N3CCN(c4ccccc4F)CC3)c2c1=O	-3	17
Cc1cc(C)cc(NC(=O)C2CCCN(C(=O)c3cccc(C)c3)C2)c1 (stereo not drawn)	-13	31
COCCCNC(=O)N1CCN(Cc2nc3cccnc3n2-c2cccc(C)c2)CC1	-5	-4
O=C(Nc1c2c(nn1-c1ccc(F)cc1)CSC2)c1ccccc1I	-2	27
CC(=O)Nc1ccc(NC(=O)C2CCN(c3ncnc4c3nc3n4CCCCC3)CC2)cn1	0	1
Cc1ccc(C(O)C#CC23CC4CC(CC(C4)C2)C3)o1 (stereo not drawn)	3	87*
CCOC(=O)C(C)Oc1ccc2c(c1)OC(=Cc1cccs1)C2=O (stereo not drawn)	-1	7
COc1cc(OC)c(OC)cc1CN1CCc2nc(Nc3ccc4c(c3)OCO4)ncc2C1	-1	50*
CCC(=O)Nc1cccc(NC(=O)c2sc3ccccc3c2Cl)c1	-10	56*
Cc1[nH]c2ccccc2c1SCCNC(=O)c1ccccc1F	-1	99*
COCCn1cc2c3c(cccc31)CN(C(=O)Nc1cc(Cl)ccc1C)CC2	0	11
O=C1CC(=C2C(=O)c3ccccc3C2=O)c2ccccc21	·	86*
CCOCC(=O)N1CCCC(c2ccnc(Nc3cccc(F)c3)n2)C1 (stereo not drawn)	-4	62*
O=[N+]([O-])c1ccc(Sc2ccsc2)c([N+](=O)[O-])c1	·	69*
CCc1cc(C2CCCN2Cc2ccc(C)cc2)on1 (stereo not drawn)	0	-6
COc1ccccc1CNC(=O)CNc1ccccc1-c1nc2ccccc2[nH]c1=O	-10	22
CC(C)CCNC(=O)C1c2ccccc2CC(=O)N1Cc1ccccc1 (stereo not drawn)	-3	-8
SMILES	Pf apPOL inh	mHTT-CaM PPI inh
Cc1nc(C2CCCN(Cc3ccc(Br)o3)C2)n[nH]1 (stereo not drawn)	-10	50*
Cc1ccccc1-n1cc2c(c1-c1ccccc1)c(=O)n(C)c(=O)n2C	2	6
COc1cc(N2Cc3ccccc3C2)ccc1/C=C(\C#N)C(=O)NCc1ccco1	-2	18
COc1ccc(N2COc3cc4c(cc3C2)OCO4)cc1	-8	7
COc1ccccc1C/C(N)=N/OC(=O)COc1ccc(C)cc1Br	-6	i
O=C(CC1CCN(C(=O)C2CCCCC2)CC1)NCCc1c[nH]c2ccc(Cl)cc12	-3	100*
CCOc1ccc(C=C2Oc3c(ccc(O)c3CN3CCN(C)CC3)C2=O)cc1	-2	5
O=C(Cc1ccc([N+](=O)[O-])cc1)Nc1ccc(Nc2ccccc2)cc1	-6	31
Cc1ccc(CNC(=O)N2CCC3(CC2)Nc2ccccc2-n2cccc23)cc1	-3	77*
Cc1cccc(C(=O)Nc2ccc(C)c([N+](=O)[O-])c2)c1	-6	18
COc1cc2c(cc1OC)C(COc1cccc(C(F)(F)F)c1)N(C(=O)c1ccco1)CC2 (stereo not drawn)	-4	100*
CC(C)COC(=O)Oc1c(Cl)cc2oc(=O)sc2c1[N+](=O)[O-]	3	82*
O=C(NCc1cccs1)C1CCCN(c2nnc3ccccn23)C1 (stereo not drawn)	-1	7
N=C1S/C(=C\c2ccc(-c3cccc(C(F)(F)F)c3)o2)C(=O)N1c1nonc1N	-3	56*
COc1ccccc1CNC(=O)c1cnn2c(C(F)(F)F)cc(-c3cccs3)nc12	-10	23
COc1ccc(Cl)cc1C(=O)Nc1ccc(-c2nc3ccccc3[nH]2)cc1	4	90*
COc1ccc(N(CC(=O)Nc2cccc([N+](=O)[O-])c2)S(C)(=O)=O)c(OC)c1	0	8
